Measurements taken from ChEMBL document CHEMBL3988442, “University of Dundee, Small-Polar-MMV Screening Library” (2021).
“And” between values parts separate entries of the source, which are not always exact repeats. Identical values can stand only once. The whole screen tested about 34,000 compounds, of which about 290 (0.85%) showed an effect of 50% or more. The sample as a whole holds a higher share of strong results than the screen did.

Test system: Plasmodium falciparum
Assay: Plasmodium falciparum sporozoite viability assay
Format: functional, organism-based
Design: scale not given: in the data most compounds retested in dose-response had high values

| SMILES | Percent Effect | Percent Effect (10 mM as filed; unlikely as a test dose) |
| --- | --- | --- |
| OCCN1CCN(Cc2coc(-c3cccc(Cl)c3)n2)CC1 | -3.989% | – |
| c1cc2c(cc1CN(Cc1nc(C3CC3)no1)C1CCCC1)OCO2 | – | 12.71% and 9.481% and -1.226% |
| Cc1ccccc1-n1c(C)cc(C(=O)N2CCn3c(C)nnc3C2)c1C | – | -10.25% and 8.528% and -8.016% |
| CC(=O)Nc1ncc(S(=O)(=O)Nc2ccc(C)cc2)s1 | – | -23.3% and -22.01% |
| CCN(CC1CCOC1)C(=O)c1ccccc1S(=O)(=O)CC (configuration not stated) | 6.872% | – |
| Cc1nc(-c2ccsc2)sc1C(=O)N1CCn2c(C)nnc2C1 | 4.116% | – |
| Cc1ccccc1OC1CCN(S(=O)(=O)c2c(C)n[nH]c2C)CC1 | 0.8951% | – |
| CNCC(=O)N[C@H]1CN(c2nc(C)c3c(n2)CCCC3)C[C@@H]1C1CC1 | – | 74.85% and 85.09% |
| O=C(O)C(F)(F)F.O=C(O)C(F)(F)F.c1ccc(CN2CCC3(CC2)CCN(c2ccccn2)C3)nc1 | 11.38% | – |
| Cc1ccc2c(c1)C(=O)NCC1(CCN(C(=O)c3cc(C)no3)CC1)O2 | 21.42% | – |
| Cn1c(C2CC2)nc2c1CCN(Cc1nc3ccccc3s1)C2 | – | 48.9% and 53.74% |
| Cc1nc(COc2ccc(OC3CCCCNC3=O)cc2)oc1C (configuration not stated) | – | 96.35% and 88.4% |
| COc1cccc(CSCC2=Nc3ccccc3S(=O)(=O)N2)c1 | -15.51% | – |
| CSCCc1nc(C(C)C)nn1-c1ccncc1C | – | -19.09% and -18.73% |
| Cc1cccc(NC2CCN(C(=O)Nc3ccc(F)c(F)c3)CC2)n1 | – | 48.63% and 63.22% and 54.45% |
| COCCn1ccc2c(NC(=O)c3n[nH]c4c3CCC4)cccc21 | – | -3.571% and -16.58% and -12.91% |
| Cc1cccc(CN2C[C@@H]3CN(C(=O)C4CC=CC4)C[C@@H]3C2=O)n1 | -3.24% | – |
| CN1CCN(Cc2cnc3n2CCN(Cc2cccs2)C3)CC1.O=C(O)C(F)(F)F.O=C(O)C(F)(F)F.O=C(O)C(F)(F)F | -13.03% | – |
| CC1CCN(S(=O)(=O)NCc2ccccc2Cn2cccn2)CC1 | 3.533% | – |

| SMILES | Percent Effect | Percent Effect (10 mM as filed; unlikely as a test dose) |
| --- | --- | --- |
| Nc1nccnc1CC1CCCN(Cc2cccc3[nH]ccc23)C1 (configuration not stated) | 4.859% | – |
| CCn1cc(CNc2ccc(N(C)CCOC)cn2)cn1 | – | 4.885% and 7.278% |
| c1ccn2c(C3CCCN3Cc3nc(C4CC4)no3)nnc2c1 (configuration not stated) | -1.432% | – |
| Cc1cccc(-c2noc(CN3CC(n4cc(C)cn4)C3)n2)c1 | -1.145% | – |
| COCCOCC(=O)Nc1ccc(C)cc1F | -13.64% | – |
| COc1cc(F)c(NCc2nc3ccccc3n2C)cc1OC | – | 61.41% and 85.71% and 92.05% |
| Cn1nccc1CNC(=O)CCn1nc(C(F)(F)F)c(Cl)c1C1CC1 | 10.43% | – |
| COCc1noc(-c2ccc(N3CCCC3c3nccs3)nc2)n1 (configuration not stated) | 12.02% | – |
| CC(=O)NC1CCCN(C(=O)CNc2cc(Cl)cc(Cl)c2)C1 (configuration not stated) | -3.441% | – |
| CN(CC(=O)NCC1CCCO1)Cc1nc2c(s1)CCCC2 (configuration not stated) | – | 56.93% and 58.41% |
| O=C(CN1CCCC1c1noc(C2CC2)n1)NCCc1ccsc1 (configuration not stated) | 13.6% | – |
| CN(Cc1ccccc1)C(=O)CCNc1ncccc1C#N | -0.1304% | – |
| OC(COCc1ccccc1)CN1CCC(c2ccn[nH]2)CC1 (configuration not stated) | 8.709% | – |
| O=C(O)CC(O)(CC(=O)O)C(=O)O.OC1CCN(Cc2ccnc(-c3cccnc3)n2)CC1 | -11.33% | – |
| OCC1CCCN1c1cc(NCCc2ccsc2)ncn1 (configuration not stated) | – | 86.32% and 73.55% |
| CN1CCN(C[C@@H]2OC[C@H]3CN(CCc4ccccc4)CC[C@H]32)CC1.O=C(O)C(F)(F)F.O=C(O)C(F)(F)F.O=C(O)C(F)(F)F | 9.359% | – |
| CCCOC(=O)N1CCn2nc(-c3nc4ccccc4n3C)cc2C1 | – | 47.05% and 19.27% |
| CN(C)CCN1C(=O)CC[C@@H]2[C@H]1CCN2Cc1cccc(C#N)c1.O=C(O)C(F)(F)F.O=C(O)C(F)(F)F | -0.2577% | – |
| CCn1cnnc1C1CCN(C(=O)COCCc2ccccc2)CC1 | – | -3.699% and -24.35% and -22.69% |

| SMILES | Percent Effect | Percent Effect (10 mM as filed; unlikely as a test dose) |
| --- | --- | --- |
| CCOc1ccc(N2CCCN=C2NC(=O)c2cccc(Cl)c2)cc1 | -13.96% | – |
| O=C(NCC1CCOC1)Nc1ccc(OCC(F)(F)F)nc1 (configuration not stated) | -8.857% | – |
| Cc1ccoc1C(=O)NC1CCN(C(=O)Nc2ccccn2)CC1 | 4.048% | – |
| OCC1CCCN1c1cc(NCCc2ccccn2)ncn1 (configuration not stated) | – | 91.05% and 79.59% |
| CC(C(=O)N1CCN(Cc2ccc3c(c2)OCO3)CC1)n1ccnc1 (configuration not stated) | 3.608% | – |
| Nc1nc2c(c3c1C(=O)NC3=O)CCCC2 | – | -19.96% and -21.28% |
| COCCN(C)c1ccc(NCc2cscn2)nc1 | – | 95.11% and 93.26% |
| c1cc(-c2nc(CN3CCc4c(ncn4C4CC4)C3)cs2)cs1 | – | 57.35% and 45.82% and 61.3% |
| Cc1csc(NC(=O)c2cnc(C3CCCN3)cn2)n1.Cl (configuration not stated) | – | 76.82% and 93.2% and 90.06% |
| Cc1oc(C)c(C(=O)NCc2ccccc2CN(C)C)c1C | 1.894% | – |
| Cc1cnn(CC2CN(CC(=O)Nc3ccnn3C(C)C)CCO2)c1 (configuration not stated) | 2.692% | – |
| CCC1CN(C(=O)c2cccnc2O)CCC(=O)N1Cc1ccccc1 (configuration not stated) | – | -11.65% and -22.98% |
| c1cncc(OCc2nc(C3CC3)nn2-c2ccc3c(c2)OCCO3)c1 | – | 74.85% and 76.98% |
| COc1ccc(CN2Cc3[nH]nc(C(=O)N(C)C)c3C2)cc1 | 11.47% | – |
| Cc1nc(Nc2nccs2)cc(C2CCCN2)n1.Cl (configuration not stated) | -7.871% | – |
| Cc1cc(N2CCN(c3ccc(=O)[nH]n3)CC2)nc(-c2ccncc2)n1 | 8.684% | – |
| O[C@H]1CN(CCOc2ccc(F)cc2)CC[C@@]12CCCO2 | – | 66.45% and 84.39% and 80.81% |
| COC(=O)CC1CCN(C(=O)Nc2ccc(-c3ccn[nH]3)cc2)C1 (configuration not stated) | – | 84.64% and 84.71% and 100.4% |
| CC(=O)N1CCN(C(=O)Nc2cnc3c(cnn3C(C)C)c2)CC1 | 25.32% | – |
